mcGAS inh: inhibitors of mouse cGAS; Q8C6L5; recombinant cGAS, Kinase-Glo ATP depletion luminescence; inhibition, % at 12.5 µM; 160,000 tested, 0.15% active;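 also: 0% = negative control wells and 100% = reference inhibitor with no enzyme activity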
Target sequence (Q8C6L5 whole entry, looked up): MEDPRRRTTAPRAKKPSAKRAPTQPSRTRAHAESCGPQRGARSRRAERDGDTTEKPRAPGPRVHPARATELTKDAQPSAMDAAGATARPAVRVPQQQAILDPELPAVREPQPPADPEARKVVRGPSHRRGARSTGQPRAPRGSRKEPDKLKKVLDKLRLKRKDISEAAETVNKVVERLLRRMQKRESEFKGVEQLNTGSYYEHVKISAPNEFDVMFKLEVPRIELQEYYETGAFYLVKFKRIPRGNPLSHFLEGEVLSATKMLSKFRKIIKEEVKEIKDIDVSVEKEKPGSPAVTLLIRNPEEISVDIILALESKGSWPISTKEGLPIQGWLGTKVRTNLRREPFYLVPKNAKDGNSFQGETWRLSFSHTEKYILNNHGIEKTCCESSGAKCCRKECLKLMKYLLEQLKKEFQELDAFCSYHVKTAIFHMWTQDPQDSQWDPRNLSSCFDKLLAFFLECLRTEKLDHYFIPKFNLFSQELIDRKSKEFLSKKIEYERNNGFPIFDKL
NPYLR7 agonist: activates Aedes aegypti NPYLR7 receptor | HEK293T NPYLR7/Galpha15, GCaMP6s calcium fluorescence | activation, % at 10 µM | 270,000 tested, 0.15% active; in the data active = activation above about 40%;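 also: 0% = vehicle and 100% = reference agonist at the receptor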
hcGAS lum: human cGAS inhibition | 290,000 tested, 0.081% active | recombinant h-cGAS, ATP depletion, Kinase-Glo luminescence | AID 1259398 | inhibition, % at 12.5 µM;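 also: 0% = vehicle reaction and 100% = reaction without DNA for no activity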
* hit, by the source's call. This is a sample that favours compounds with a hit; in the whole collection about 0.28% have one here. Rule as the data show it, unless noted: active = inhibition above about 40%; inactive = the rest.

How did CC(C)SC(NC(=O)OCc1ccccc1)C(=O)N1CCC(c2ccc(F)cc2)CC1 (centres undefined) do in these assays?
mcGAS inh: -5; NPYLR7 agonist: 14; hcGAS lum: -4

How did CCCCn1c(O)c(C=C2C=Nc3ccccc32)c(=O)[nH]c1=O do in these assays?
mcGAS inh: 6; NPYLR7 agonist: 6; hcGAS lum: 0

How did CCN1c2ccccc2Sc2cc(C=O)ccc21 do in these assays?
NPYLR7 agonist: 8; hcGAS lum: 0

Results for O=C(Oc1cc(OC(=O)c2ccccc2)c2c(c1)O[C@H](c1ccc(OC(=O)c3ccccc3)c(OC(=O)c3ccccc3)c1)[C@@H](OC(=O)c1ccccc1)C2)c1ccccc1 ?
NPYLR7 agonist: -6; hcGAS lum: -6

How did COc1ccc(OCC(O)CN(CCC(C)C)Cc2cccc(OC)c2)cc1 (centres undefined) do in these assays?
mcGAS inh: 79*; NPYLR7 agonist: 25; hcGAS lum: -1

How did CCC(C(=O)N1CCN(CC(OCc2ccc(C(=O)OC)cc2)c2ccc(Cl)cc2)CC1)c1ccccc1 (centres undefined) do in these assays?
mcGAS inh: 88*; hcGAS lum: -7

What do the screens show for `Cc1cc(O)c(CN2CCN(C)CC2)c2c1C(=O)/C(=C/c1ccncc1)O2`?
mcGAS inh: -2; NPYLR7 agonist: 26; hcGAS lum: -3

Results for CC(C)n1nccc1NC(=O)c1ccc(-c2ccccc2F)o1 ?
NPYLR7 agonist: 5; hcGAS lum: -6

Results for COc1cccc(CN2C(=O)c3cccc(N)c3C2=O)c1 ?
NPYLR7 agonist: 43*; hcGAS lum: -8

How did CCN1C(=Cc2cc(C)[n+](CC3CCCO3)c(C)c2)Sc2ccccc21 (centres undefined) do in these assays?
mcGAS inh: -4; NPYLR7 agonist: 123*; hcGAS lum: -1

How did O=C(Nc1ccc(Nc2cc(-n3ccnc3)ncn2)cc1)C1CCCC1 do in these assays?
mcGAS inh: -12; NPYLR7 agonist: -16; hcGAS lum: -4

Results for O=c1[nH]c2c(Br)c(Br)c(Br)cc2o1 ?
mcGAS inh: 66*; NPYLR7 agonist: 12; hcGAS lum: 35

Results for CC(=O)c1ccc2c(c1)[C@@H]1C=CC[C@@H]1[C@H](c1cc3c(cc1Br)OCO3)N2 ?
mcGAS inh: -2; NPYLR7 agonist: 11; hcGAS lum: -11

Results for OC[C@@H](O)C(O[C@@H]1O[C@H](CO)[C@H](O)[C@H](O)[C@H]1O)[C@H](O)[C@@H](O)CO (some centres undefined) ?
hcGAS lum: -4

How did O=C1CC(c2nc3c(s2)CCCC3)c2cc3cn[nH]c3cc2N1 (centres undefined) do in these assays?
mcGAS inh: -16; NPYLR7 agonist: 14; hcGAS lum: -7

Results for O=C(NCc1ccc(F)cc1)C(C1CCCC1)N1CCN(C(=O)c2ccc(Cl)cc2)CC1 (centres undefined) ?
mcGAS inh: -7; NPYLR7 agonist: 10; hcGAS lum: -2

Results for CCN1CCN(Cc2c(O)cc(C)c3c2O/C(=C\c2ccco2)C3=O)CC1 ?
mcGAS inh: -6; NPYLR7 agonist: 65*; hcGAS lum: -1

How did CCC(CC)NC(=O)CN1c2cccc3cccc(c23)S1(=O)=O do in these assays?
NPYLR7 agonist: 13; hcGAS lum: -16

What do the screens show for `COc1ccc(OC)c(CCNc2nc3cnc(-c4cc(OC)c(OC)c(OC)c4)cc3n2C)c1`?
mcGAS inh: -7; NPYLR7 agonist: 70*; hcGAS lum: -5

What do the screens show for `NC(=O)CN1c2cccc3cccc(c23)S1(=O)=O`?
NPYLR7 agonist: 106*; hcGAS lum: 4

Results for O=C(C=Cc1ccccc1OC(F)F)c1ccc(F)cc1 ?
mcGAS inh: 43*; NPYLR7 agonist: -2; hcGAS lum: -5

How did CCc1nnc(NC(=O)c2cc(C)no2)s1 do in these assays?
mcGAS inh: 46*; NPYLR7 agonist: 12; hcGAS lum: 16

Results for O=C1c2ccccc2C(=O)c2c1ccc(O)c2O ?
NPYLR7 agonist: -16; hcGAS lum: -74

How did O=C(c1ccccc1)N1N=C(c2ccc(Br)cc2)CC1c1ccc(F)cc1 (centres undefined) do in these assays?
mcGAS inh: -4; NPYLR7 agonist: 3; hcGAS lum: -5

What do the screens show for `CN(C)c1cccc(C(=O)NCC2COc3ccccc3C2)c1` (centres undefined)?
mcGAS inh: -6; NPYLR7 agonist: 4; hcGAS lum: -7

How did CCN(CC)CCNc1ncnc2c1sc1nc(C)c3c(c12)CC(C)(C)OC3 do in these assays?
NPYLR7 agonist: 10; hcGAS lum: 0

What do the screens show for `CN1CCc2c(sc(NC(=O)CN3C(=O)c4ccccc4C3=O)c2-c2nc3ccccc3s2)C1`?
mcGAS inh: -6; NPYLR7 agonist: 2; hcGAS lum: 0

What do the screens show for `O=c1c2ccccc2oc2ccccc12`?
mcGAS inh: -4; NPYLR7 agonist: 1; hcGAS lum: -8

Results for CC(C)=CCCC1=CC[C@H](C(=O)O)[C@H](C(=O)O)C1 ?
mcGAS inh: -5; NPYLR7 agonist: 2; hcGAS lum: -4

Results for Cc1ccc(C)c2sc(N(CCN3CCOCC3)C(=O)C3COc4ccccc4O3)nc12 (centres undefined) ?
NPYLR7 agonist: 11; hcGAS lum: -6

Results for Cc1c(Cl)cccc1N=Nc1c(-c2ccccc2)[nH]n(-c2nc(-c3ccccc3)cs2)c1=O ?
mcGAS inh: 20; NPYLR7 agonist: -3; hcGAS lum: 53*

How did COCc1nc(N2C[C@@H](C)O[C@@H](C)C2)c2cnn(C)c2n1 do in these assays?
mcGAS inh: 0; NPYLR7 agonist: -1; hcGAS lum: 7

Results for CCCCCC(=O)NC1=NCCS1 ?
NPYLR7 agonist: -1; hcGAS lum: -3

How did CCOC(=O)c1ccccc1-c1c2ccc(=N)cc-2oc2cc(N)ccc12 do in these assays?
mcGAS inh: -12; NPYLR7 agonist: 120*; hcGAS lum: -2

How did Cc1ccccc1CC(=O)N1CCOC(COc2ccc(F)cc2)C1 (centres undefined) do in these assays?
NPYLR7 agonist: 28; hcGAS lum: -4

Results for Cc1cc(O)c(C=O)c(O)c1C(=O)O ?
NPYLR7 agonist: -12; hcGAS lum: 56*

How did CC1CN(c2cc(Cl)nc(SCC(=O)NCCN3CCCC3)n2)CCN1C(=O)CC(C)(C)C (centres undefined) do in these assays?
mcGAS inh: -4; NPYLR7 agonist: 15; hcGAS lum: -8

How did COCc1cc(C)nc(OCC(=O)N/N=C\c2cc(I)c(O)c(I)c2)c1C#N do in these assays?
mcGAS inh: 58*; NPYLR7 agonist: 1; hcGAS lum: 19

How did C=CC[C@@H]1CC=C[C@@H](c2ccccc2)N1C(=O)c1ccc(=O)n(C)c1 do in these assays?
NPYLR7 agonist: 17; hcGAS lum: 0

Results for O=C(NCCc1ccc(F)cc1)N1CCN(C(c2ccccc2)c2ccc(Cl)cc2)CC1 (centres undefined) ?
mcGAS inh: 1; NPYLR7 agonist: -3; hcGAS lum: 2

How did COc1c(F)cc(-c2c(-c3ccccc3)ncn2CCNC(C)=O)cc1F do in these assays?
mcGAS inh: -13; NPYLR7 agonist: 21; hcGAS lum: 0

What do the screens show for `N#CC(C#N)=CC(=N)C(C#N)c1cc(O)c(O)c(O)c1` (centres undefined)?
mcGAS inh: 51*; NPYLR7 agonist: 7; hcGAS lum: 12

How did Cn1ccnc1-c1nccn1CCn1ccnc1 do in these assays?
NPYLR7 agonist: 6; hcGAS lum: -2

What do the screens show for `Cc1cc(=O)n2[nH]c(C)c(-c3ccc(F)cc3)c2n1`?
NPYLR7 agonist: 0; hcGAS lum: -1

Screening data (PubChem)
